Assay outcomes from PubChem.
SIRT5 block – SIRT5 desuccinylase inhibitors, primary screen, biochemical, fluorescence imaging, single point, set 5; Purified SirT5, succinyl-peptide AMC, trypsin-coupled fluorescence; 330,000 tested, 1.1% active; inhibition, % at 15 µM; AID 652115, 2013; NAD-dependent protein deacylase sirtuin-5, mitochondrial (Homo sapiens), Q9NXA8; in the data active = inhibition above about 15%
ERAP1 HTS inh – human ERAP1 aminopeptidase inhibitors, primary screen, biochemical, single point, plate reader. Endoplasmic reticulum aminopeptidase 1 (Homo sapiens), Q9NZ08. recombinant ERAP1, Leu-AMC fluorescence, 60 min. inhibition, % at 10.7 µM. 340,000 tested, 0.15% active. AID 652197, 2013;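 active = mean replicate inhibition of at least 30%, or all replicates individually reaching that 30% level; inactive = mean below 30% and not every replicate reaching it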;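 also: 0% = neutral control wells and 100% = L-leucinethiol positive control wells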
FGF22 binding – binders of human FGF22 protein, primary screen, FGF22 synaptogenesis inhibitor project, biophysical, thermal shift, single point | 340,000 tested, 1.5% active | activity (Tm shift, normalised), % at 9.99 µM | AID 651658, 2012 | recombinant FGF22 thermal shift, SYPRO orange fluorescence; percent of sucrose octasulfate shift, DMSO zero | Fibroblast growth factor 22 (Homo sapiens), Q9HCT0;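 active = mean Tm shift, scaled 0 neutral to 100 positive control, at about 1.3% or above, every replicate too, limit read from the data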
Target sequence (Q9HCT0 whole entry, looked up): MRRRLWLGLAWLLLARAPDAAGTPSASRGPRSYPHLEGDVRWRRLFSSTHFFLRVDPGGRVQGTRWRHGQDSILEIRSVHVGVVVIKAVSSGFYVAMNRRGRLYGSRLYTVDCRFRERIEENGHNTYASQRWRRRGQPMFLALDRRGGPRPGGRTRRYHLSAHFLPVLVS
CASP6 VEID inh – human caspase-6 inhibitors, primary screen, biochemical, VEID-R110 fluorescence, single point, set 2. P55212. purified caspase-6, Z-VEID-R110 cleavage fluorescence. inhibition, % at 12.5 µM. 350,000 tested, 0.53% active. AID 686996, 2013;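 active = mean inhibition across replicates at least about 35%, with every replicate also reaching that limit, limit read from the data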;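 also: 0% = median of neutral control wells and 100% = no fluorescence left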
GSIS activator – GLuc luminescence reporter in INS-1E cells, primary screen for activators of glucose-dependent secretion of insulin; activation, % at 16.6 µM; 370,000 tested, 0.61% active; INS-1E GLuc reporter insulin secretion, 2-3 h;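 active = lowest replicate activation of at least 40%, so every replicate reaches that level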;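 also: 0% = median of neutral control wells and 100% = median of IBMX positive control wells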
* hit, by the source's call; nt = no result shown; ! = not active in a repeat. Rows were chosen to be rich in hits. Some 3.3% of all compounds tested hit in one or more screens of this group.

SMILES	SIRT5 block	ERAP1 HTS inh	FGF22 binding	CASP6 VEID inh	GSIS activator
CNC[C@H]1Oc2c(NS(=O)(=O)c3cccs3)cccc2C(=O)N([C@H](C)CO)C[C@H]1C	-2	-3	0	2	10
O=C(O)c1ccc(C=NNC(=O)c2ccccc2NS(=O)(=O)c2cccs2)cc1	4	-2	nt	2	10
COC(=O)c1ccc(CNCC(=O)Nc2ccc(C(=O)OC)cc2)cc1	1	1	43*	-3	-2
Cc1cc(=O)oc2cc(OCC(=O)Nc3ccc(CN4CCOCC4)cc3)c(Cl)cc12	-6	1	0	-5	-10
CSCCC(NC(=O)c1ccccc1)C(=O)O (centres undefined)	-2	-2	0	2	1
C[C@@H]1CN([C@H](C)CO)C(=O)c2cc(C#CC(C)(C)O)cnc2O[C@H]1CN(C)C(=O)CC1CC1	25*	1	0	-3	5
Cc1ccc(C2NC(=S)NC3=C2C(=O)CCC3)cc1 (centres undefined)	-1	3	43*	-1	3
CC(c1ccon1)N(C)C(=O)c1cccc(OC2CCN(S(C)(=O)=O)CC2)c1 (centres undefined)	15*	2	0	0	nt
O=C(Cn1c(COc2ccccc2)nc2ccccc21)Nc1cc(Cl)ccc1Cl	-5	-2	0	-2	nt
C[C@@H]1CN([C@@H](C)CO)C(=O)c2cc(Br)cnc2O[C@H]1CN(C)Cc1cccnc1	36*!	-5	0	0	-4
COc1ccc(S(=O)(=O)N(C)C[C@@H]2Oc3ccc(NC(=O)Nc4ccc(F)cc4)cc3C(=O)N([C@H](C)CO)C[C@@H]2C)cc1	18*	3	0	1	-18
Cc1ncc([N+](=O)[O-])n1CCOC(=O)Nc1ccc([N+](=O)[O-])cc1	-3	0	43*	-1	3
O=C(c1ccc(-n2nc(C(F)(F)F)c3c2CCCC3)cc1)N1CCOCC1	-2	-1	43*	-2	-13
O=S(=O)(Nc1ccc(-c2ccc3nncn3n2)cc1)c1ccccc1F	-5	1	0	-2	24
O=C(NC1CCCCC1)N1CC(=O)N2[C@H](C1)[C@H](c1ccc(-c3cccc(F)c3)cc1)[C@@H]2CO	0	0	0	4	-35
O=C(OC1CCOC1=O)c1cc(Cl)ccc1[N+](=O)[O-] (centres undefined)	98*	2	0	-1	-4
Cc1nc(CSc2nnc(N)s2)cs1	2	9	0	1	-2
CC(C)Oc1ccc(C(CC(=O)O)n2cnnn2)cc1 (centres undefined)	1	0	43*	-2	-5
CCC(=O)Nc1sc(Cc2ccc3c(c2)OCO3)c(C)c1C(N)=O	-4	0	0	-2	67*
COc1ccc(NC(=O)N(C)C[C@@H]2Oc3cc(C#CCC(C)C)ccc3S(=O)(=O)N([C@@H](C)CO)C[C@H]2C)cc1	31*	-2	0	1	-37
COc1ccc(NC(=O)N(C)C[C@@H]2Oc3c(NC(=O)c4ccncc4)cccc3C(=O)N([C@@H](C)CO)C[C@H]2C)cc1	nt	-3	0	2	-6
OC[C@H]1[C@H](c2ccc(-c3ccccc3)cc2)[C@@H]2CN(CCC(F)(F)F)CCCCN12	27*	10	0	-11	-19
Cc1ccc(S(=O)(=O)NCC[C@@H]2CC[C@H](NC(=O)Nc3cccc(F)c3)[C@H](CO)O2)cc1	6	-4	0	-1	-11
CC1=C(C)/C(=N\OS(=O)(=O)c2ccc(C)cc2)C=CC1=O	nt	nt	nt	nt	225*
Cc1noc(C)c1NC(=O)N[C@@H]1CC[C@H](CC(=O)N2CCN(C)CC2)O[C@H]1CO	0	-3	0	2	-4
C[C@@H]1CN([C@@H](C)CO)S(=O)(=O)c2ccc(-c3ccncc3)cc2O[C@@H]1CN(C)C(=O)C1CCCCC1	nt	nt	nt	nt	2
COc1ccc(NC(=O)Nc2ccc3c(c2)C(=O)N([C@H](C)CO)C[C@@H](C)[C@@H](CN(C)Cc2ccc(C(=O)O)cc2)OCCCC[C@H](C)O3)cc1	2	0	0	-1	2
CC(C)NC(=O)N(C)C[C@H]1Oc2ccc(NS(=O)(=O)c3ccc(F)cc3)cc2CC(=O)N([C@@H](C)CO)C[C@H]1C	5	-1	0	7	6
